Measured values published in PubChem BioAssay AID1159580 (chemical genetic matrix, 2015).
Among all 5,500 compounds or so, about 2,000 (36%) were called active. Roughly 18% stayed inconclusive and do not appear here. No stated cut-off is given here; in the data, active means normalized growth mostly below about 0.91 (no sharp cut-off); inconclusive means no clear call, values can overlap the other calls; inactive means mostly above about 0.92. This is one part of the list.

Test: chemical genetic growth profiling, strain panel (AID 1159580);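 further: tested at 20 µM; growth read once vehicle control cultures reached saturation at 30 °C; 1 = growth at the plate median or of vehicle wells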
Details: S. cerevisiae deletion strains, growth OD

Measured: normalized growth

O=c1[nH]c(=O)n([C@H]2C[C@H](O)[C@@H](CO)O2)cc1Br
inactive: locus YAL013W, strain DEP1, stronger effect = lower value 1 | locus YAL040C, strain CLN3, stronger effect = lower value 1.08 | locus YDR363W, strain ESC2, stronger effect = lower value 1.01 | locus YER002W, strain NOP16, stronger effect = lower value 1.01 | locus YNL175C, strain NOP13, stronger effect = lower value 1 | locus YNL197C, strain WHI3, stronger effect = lower value 1 | locus YNL224C, strain SQS1, stronger effect = lower value 1 | locus YNL322C, strain KRE1, stronger effect = lower value 1.02 | locus YOR083W, strain WHI5 (second series), stronger effect = lower value 0.991
